This excerpt belongs to a sample that is enriched for hits.
12-LOX inh – blocks human arachidonate 12S-lipoxygenase; P18054; purified 12hLO, xylenol orange hydroperoxide absorbance; Potency, µM (highest dose often 108 µM), actives largely listed as inhibitors; actives 1.1% (n = 580,000)
Target sequence (P18054 whole entry, looked up): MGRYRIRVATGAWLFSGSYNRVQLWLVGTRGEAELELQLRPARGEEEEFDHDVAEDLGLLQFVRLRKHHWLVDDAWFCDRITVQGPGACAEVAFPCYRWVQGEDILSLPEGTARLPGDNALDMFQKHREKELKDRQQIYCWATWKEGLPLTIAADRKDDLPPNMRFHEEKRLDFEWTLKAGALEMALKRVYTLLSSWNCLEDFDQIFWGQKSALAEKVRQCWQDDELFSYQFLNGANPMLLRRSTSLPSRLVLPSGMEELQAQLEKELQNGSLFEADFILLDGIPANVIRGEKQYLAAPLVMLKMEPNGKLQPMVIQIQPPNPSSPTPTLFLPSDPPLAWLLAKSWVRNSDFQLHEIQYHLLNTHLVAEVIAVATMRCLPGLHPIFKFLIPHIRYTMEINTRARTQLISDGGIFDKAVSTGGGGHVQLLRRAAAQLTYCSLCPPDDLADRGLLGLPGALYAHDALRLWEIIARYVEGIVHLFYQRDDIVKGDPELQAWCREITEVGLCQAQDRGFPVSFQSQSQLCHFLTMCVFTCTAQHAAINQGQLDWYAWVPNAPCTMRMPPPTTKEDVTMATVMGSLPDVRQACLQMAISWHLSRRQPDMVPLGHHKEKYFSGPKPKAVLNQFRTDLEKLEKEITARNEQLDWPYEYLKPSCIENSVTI
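Purified human 12hLO (150 nM final) in 25 mM Hepes, 0.01% Triton X-100, pH 7.0 was preincubated 15 min at room temperature with compound. Then 40 uM arachidonic acid was added, 30 min. Hydroperoxide was read by Fe-XO absorbance ratio 573/405 nm.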
TDP1 cell noCPT – qHTS for Inhibitors of human tyrosyl-DNA phosphodiesterase 1 (TDP1): qHTS in cells in absence of CPT; DT40 Tdp1-/- hTDP1 cells, no CPT, ATP luminescence, 48 h; actives 15% (n = 420,000); Potency, µM (titrated, usually from 46.2 µM), usual class: inhibitors; further: nearly all actives have a fitted effect of over 55% in size
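Cells were dispensed at 400 per well, compounds added by pin tool, plates incubated ≥48 hr at 37 °C, then CellTiter-Glo added for 30 min at room temperature before luminescence reading. Line: DT40 Tdp1-/- complemented with hTDP1; camptothecin omitted.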
HT1080NT lethal – kills 2HG-producing HT-1080-NT fibrosarcoma cells; HT-1080-NT fibrosarcoma viability, CellTiter-Glo ATP luminescence, 48 h; AID 686970; Potency, µM (doses to about 46.1 µM), most hits filed as cytotoxic; actives 1.6% (n = 360,000);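 further: NT is the 2HG producing partner of a matched IDH1 knockdown line; nearly all actives have a fitted effect of over 55% in size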
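Compounds were tested in concentration-response format on HT-1080-NT cells for 48 hours at 37 degrees C. Cell viability came from CellTiter-Glo luminescence; curves were classified by r2, response magnitude and activity.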
DT40 TDP1 CPT – DT40-hTDP1 cell growth loss with CPT. chicken DT40 Tdp1-/-;hTDP1 cells + 20 nM CPT, ATP luminescence, 48 h. actives 12% (n = 420,000). Potency, µM (series often up to 46.2 µM), actives largely listed as inhibitors; further: nearly all actives have a fitted effect of over 55% in size
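Chicken DT40 Tdp1-/- cells stably complemented with human TDP1 were seeded at 400 cells/well in medium containing 20 nM camptothecin, exposed to pin-transferred compounds, and grown at 37 °C for at least 48 hr. Viability was read as ATP luminescence.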
IL-1B inflam inh – inflammasome signaling inhibition, IL-1 beta readout. activity change, % at 57.5 µM. actives 4.7% (n = 360,000). THP-1 LPS/ATP IL-1B secretion, AlphaLISA, 16 h; stronger effect = lower value; in the data active means activity change below about -50%; inconclusive means mostly about -30% to -49%
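THP-1 cells pretreated 1 hr with compounds (up to 57.5 uM final), then stimulated with LPS (250 ng/mL final) plus ATP (1.25 mM final); secreted IL-1B measured by AlphaLISA after 16 hr, decreased signal indicating inhibition.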
HT1080 IDH1KD tx – HT-1080 IDH1 knockdown cell toxicity (counter line). HT-1080 IDH1 knockdown viability, ATP luminescence, 48 h. Potency, µM (highest dose often 46.1 µM), most hits filed as cytotoxic. actives 2% (n = 360,000). AID 686971
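Assay cells: HT-1080 with IDH1 knockdown, 750 per well, RPMI/5% FBS. Exposure: 48 h at 37 °C following 2 h pre-incubation. Read: CellTiter-Glo luminescence; fitted concentration-response, curve class assigned.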
Hits are given with their value; 0 = inactive; ? = inconclusive; - = no result shown; [ ] = dose if it differs, or a comment. Unless noted, the call rests on the fitted dose curve; in most records, active means well fitted curve in the direction sought with a large enough effect; inconclusive means small, poorly fitted or top-dose-only effect, or another doubt; inactive means no such curve, though single readings can be large; an effect the other way counts as inactive or inconclusive.

SMILES	12-LOX inh	TDP1 cell noCPT	HT1080NT lethal	DT40 TDP1 CPT	IL-1B inflam inh	HT1080 IDH1KD tx
COc1ccc(CC(=O)N2CC(c3nnc(C(C)C)o3)C3(CCOCC3)C2)cc1OC (stereo not drawn)	0	-	-	-	-	-
Cc1ccc(N(C(C)C(=O)N2CCCC2)S(C)(=O)=O)cc1C (stereo not drawn)	0	-	-	-	-	-
CCC(=O)N(C)C[C@@H]1Oc2cc(Br)ccc2S(=O)(=O)N([C@@H](C)CO)C[C@@H]1C	0	0	0	0	0	0
O=[N+]([O-])c1cc(-c2cnc3ccccc3n2)ccc1Oc1ccc(Br)cc1	0	13µM	0	?	0	0
CCC(=O)Nc1ccc(C(=O)N/N=C/c2cccnc2)cc1	0	0	0	0	0	0
O=C(C1=C(c2ccccc2)S(=O)(=O)CCO1)N(Cc1ccccc1F)c1ccccn1	0	-	-	-	-	-
O=C(Nc1ccc(F)c(F)c1F)c1n[nH]c(=O)c2ccccc12	0	-	-	-	-	-
CC(C)c1cc(C(=O)N2CCC(C(N)=O)CC2)c2ccccc2n1	0	-	-	-	-	-
Cn1ccnc1CN1CCCCC1C(=O)Nc1ccc(Oc2cccnc2)cc1 (stereo not drawn)	0	23.1µM	?	14.6µM	0	?
CC(C)Cn1c(N)c(C(=O)COC(=O)Cc2cccc(C(F)(F)F)c2)c(=O)n(C)c1=O	0	21µM	0	16µM	0	0
CC1(c2ccc(OC(F)F)cc2)NC(=O)N(CC(=O)Nc2ccccc2)C1=O (stereo not drawn)	0	?	0	?	0	0
c1csc(CN2CCOCC2)c1	0	0	0	0	0	0
COc1ccc(C(=O)c2sc(Nc3cccc(C(F)(F)F)c3)nc2N)cc1OC	0	-	-	-	-	-
O=[N+]([O-])c1ccc(Oc2ccc(-c3cnc4ccccc4n3)cc2[N+](=O)[O-])cc1	0	15µM	0	10µM	0	0
O=C(Nc1cccc(Cl)c1N1CCCC1)c1cccc(-c2cc3ccccc3oc2=O)c1	0	?	0	18.4µM	0	0
Cc1cccc(N2CC(C(=O)N(C)Cc3cnn(C)c3)CC2=O)c1C (stereo not drawn)	0	-	-	-	-	-
COCCn1c(C)cc(C(=O)COC(=O)c2c(C)nn(Cc3ccccc3)c2C)c1C	0	?	0	0	0	0
O=C(Cc1n[nH]c(=O)c2ccccc12)N1CCCC1	0	-	-	-	-	-
CC1CCCN(c2ccc(C(=O)Nc3cccnc3)cc2[N+](=O)[O-])C1 (stereo not drawn)	0	?	?	16.4µM	?	?
C[C@]1(C(=O)NCCCNc2ncc(C(F)(F)F)cc2Cl)C=C[C@@H](Cc2ccccc2)N1C(=O)c1ccccc1	-	25.9µM	0	?	?	0
COc1ccccc1N1CCN(C(=O)c2oc3ccc(F)cc3c2C)CC1	0	16µM	0	21µM	0	0
NNc1nc2cccnc2n(CCNc2ncc(C(F)(F)F)cc2Cl)c1=O	0	?	0	16.4µM	0	?
CCCCn1c(NC(=O)c2ccccc2Cl)c(C#N)c2nc3ccccc3nc21	0	25.9µM	5.8µM	23.1µM	-97.9	9.2µM
COc1ccc(NC(C)=O)cc1CNC(=O)COc1ccccc1C(=O)Nc1cccc(C)c1C	0	4.1µM	0	?	0	0
COc1cccc(CN2CCN(Cc3ccccc3C(F)(F)F)CC2)c1	0	?	0	0	0	0
SMILES	12-LOX inh	TDP1 cell noCPT	HT1080NT lethal	DT40 TDP1 CPT	IL-1B inflam inh	HT1080 IDH1KD tx
Cc1cc(C)cc(NC(=O)C2CCCN2S(=O)(=O)c2ccc3nc(-c4ccccc4)[nH]c3c2)c1 (stereo not drawn)	0	14.6µM	-	?	-	-
COc1ccc(OC)c(C(=O)Cn2c3[n+](c4ccc(C(F)(F)F)cc42)CCCCC3)c1	0	5.8µM	0	5.17µM	0	0
Clc1ccc(CSc2nnc(-c3ccccn3)n2Cc2cccs2)cc1Cl	0	18µM	?	?	0	?
c1ccc(-c2nc3c4ccccc4ccn3c2Cc2ccsc2)cc1	-	16µM	0	23µM	0	0
Clc1ccc(-c2nc3ccccc3nc2-c2ccccc2)cc1	0	21µM	0	?	0	0
COc1ccc2[nH]c(C(=O)NCC(=O)N3CCCCCNC(=O)CC3c3ccccc3)cc2c1 (stereo not drawn)	0	-	-	-	-	-
CN(CC(=O)NCCC#N)Cc1ccc(C(C)(C)C)cc1	0	-	-	-	-	-
COc1cccc(NC(=O)c2cc(-c3ccco3)nc3ccccc23)c1	?	?	0	0	0	0
CC(CCc1ccccc1)NC(=O)COC(=O)c1ccc(S(C)(=O)=O)c([N+](=O)[O-])c1 (stereo not drawn)	0	2.3µM	16µM	2.3µM	-108	7.3µM
C[C@@H](CSc1ccccc1)CN1CC[C@H](C(C)(C)C)CCC1=O	0	17.8µM	0	?	0	0
O=C(COc1cccnc1[N+](=O)[O-])N1CCC(Cc2ccccc2)CC1	?	?	0	?	-67.5	0
CC(=O)c1cccc(-c2cnc3c(NC=O)cc(-c4ccc(C(=O)N5CCOCC5)cc4)cn23)c1	0	?	?	?	0	0
Cc1ccc(SC(C)C(=O)NC2CCCCC2)cc1 (stereo not drawn)	0	-	-	-	-	-
COc1cc2c(cc1OC)C(c1ccc(-c3ccc(Cl)cc3Cl)o1)=NCC2	?	0.92µM	?	1.2µM	?	23µM
Cc1ccc(NC(=O)C2C(c3ccccc3)C=CC(c3ccccc3)C2C(=O)O)cc1 (stereo not drawn)	0	21µM	0	29µM	0	0
COc1ccc2nc(COC(=O)c3cccc([N+](=O)[O-])c3)c(C(C)=O)[n+]([O-])c2c1	0	0	0	0	0	0
CCN(c1ccccc1)S(=O)(=O)c1cccc(C(=O)NCC(c2ccco2)N2CCCCC2)c1 (stereo not drawn)	0	16µM	0	?	-55	?
COc1ccc(Cl)cc1N(CC(=O)NC1CC2CCC1C2)S(=O)(=O)c1ccccc1 (stereo not drawn)	0	?	0	21µM	0	?
CC(C)Cn1c(CN2CCC(Cc3ccccc3)CC2)nc2c1c(=O)n(C)c(=O)n2C	0	-	-	-	-	-
Cc1ccc(C(=O)NC(=S)N2CCN(C(=O)OC(C)(C)C)CC2)cc1Br	0	13µM	0	18µM	0	0
COc1ccc(CNC(=O)CC[C@H]2CNC(=O)[C@@H]3[C@@H](CCN3Cc3ccc(C(=O)O)cc3)N2C)cc1	0	-	-	-	-	-
NC(=O)c1ccccc1N/C=C/C(=O)c1ccc(Cl)cc1Cl	0	18.4µM	0	?	-54.8	0
O=C(NC(=S)N1CCCCC1)c1cccs1	0	15µM	0	?	0	0
CC(=O)OCCCNc1cc(Sc2ccc(Cl)cc2)c2nonc2c1[N+](=O)[O-]	?	3.66µM	0	2.06µM	?	0

Screening data (PubChem BioAssay)
